Screening data: PubChem BioAssay, National Center for Advancing Translational Sciences (NCATS)
Hits are enriched below; roughly 3.6% of the tested compounds scored in any of these assays.
Mm-Cpn inhibitor – M. maripaludis TRiC chaperonin inhibition; purified Mm-Cpn ATPase, ADP Transcreener TR-FRET; Potency, µM (series often up to 76.9 µM), inactives show at the top dose activity, negative = inhibition, actives largely listed as inhibitors; 0.031% of 330,000 active; AID 504842; also: % is scaled to controls: 0 for no effect and ±100 for the full control effect; nearly all actives have a fitted effect of over 80% in size
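Purified archaeal Mm-CPN (25nM final) preincubated 10 min at 37degC with compound, then 10uM ATP for 30 min at 37degC; ADP measured by HTRF Transcreener TR-FRET; buffer 30 mM TRIS pH 7.4, 100mM KCl, 5mM MgCl2, 1mM DTT.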
TDP-43 yeast inh – TDP-43 toxicity inhibition in yeast | TDP-43 expressing yeast growth rescue, BacTiter-Glo, 24 h | AID 652104 | 1.8% of 410,000 active | Potency, µM (titrated, usually from 46.1 µM), inactives show at the top dose growth rescue (activation), usual class: activators; also: % of control where 0% means no effect; nearly all actives have a fitted effect of over 50% in size
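Cell-based yeast growth screen: TDP-43 expression induced in galactose, inoculum OD600=0.02 after raffinose pregrowth to mid-log. Read-out BacTiter-Glo luminescence at 24 hr, 30 deg C; inhibition of toxicity seen as signal increase.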
aSyn yeast inh – inhibitors of alpha-synuclein toxicity in yeast; Yeast expressing alpha-synuclein, growth rescue, BacTiter-Glo, 24 h; Potency, µM (titrated, usually from 46.1 µM), without a hit: top-dose growth rescue (activation), most hits filed as activators; 0.14% of 370,000 active; AID 652106; also: % of control where 0% means no effect; nearly all actives have a fitted effect of over 65% in size
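Rescue of yeast growth: cells expressing toxic alpha-synuclein, induced in galactose at OD600 0.02, incubated with compound 24 h at 30 C. ATP luminescence quantified growth; inhibitors of toxicity appear as activators.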
FUS yeast rescue – rescues growth of FUS-expressing yeast | 0.24% of 390,000 active | AID 1347120 | S. cerevisiae FUS-expressing, growth rescue, OD600, 24 h | Potency, µM (doses to about 76.6 µM), usual class: activators;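 also: plate controls were DMSO vehicle for no effect and reference control for full effect; nearly all actives have a fitted effect of over 55% in size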
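S. cerevisiae expressing FUS from galactose induction served as the toxicity model. Growth after 24hr at 30C, read as absorbance at 600 nm, indicates suppression of toxicity; compounds dosed at several concentrations.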
ClpP mod – qHTS Assay for Activators of ClpP | purified B. subtilis ClpP, FRET peptide cleavage, 20 min | Potency, µM (top dose mostly 57.5 µM), for the others: top-dose activity change, negative = active | 1.9% of 340,000 active; active = well fitted falling curve with a large enough effect; inconclusive = small, poorly fitted or top-dose-only effect; inactive = no such curve, though single readings can be large or run the other way; also: the source files actives as falling curves though it sought activators and does not explain the sign; nearly all actives have a fitted effect of over 65% in size
Target sequence (P80244 whole entry, looked up): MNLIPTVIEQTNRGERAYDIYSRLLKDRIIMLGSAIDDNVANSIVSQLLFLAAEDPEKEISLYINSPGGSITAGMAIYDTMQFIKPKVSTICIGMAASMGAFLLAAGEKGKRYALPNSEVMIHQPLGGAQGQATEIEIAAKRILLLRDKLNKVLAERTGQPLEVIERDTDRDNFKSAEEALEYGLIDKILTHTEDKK
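ClpP 10 microg/mL final, pH 8 Tris/KCl buffer with BSA, glycerol, Tween-20; compound pinned in; FRET-FV substrate; RT 20 min; Ex320/Em430; ΔFRET vs ADEP 5.8 microM, DMSO, no enzyme.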
Abeta rescue – A-beta toxicity reversal in yeast; 0.063% of 410,000 active; Potency, µM (titrated, usually from 46.1 µM), hits mostly activators; yeast expressing A-beta42, growth rescue, OD600, 48 h; response scale: 0% DMSO, 100% iron-clioquinol control; also: nearly all actives have a fitted effect of over 55% in size
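Yeast A-beta toxicity model in growth medium with pinned compounds, 48 h at 30 C; growth read as absorbance at 600 nm. Normalized to FeCl3/clioquinol equimolar mix (positive) and DMSO (negative).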
* = called active by the depositor; i = inactive; ? = inconclusive; / = no result given; [ ] = remark or other dose. Unless noted, calls follow the shape of the dose curve; as a rule, active = well fitted curve in the direction sought with a large enough effect; inconclusive = small, poorly fitted or top-dose-only effect, or another doubt; inactive = no such curve, though single readings can be large; an effect the other way counts as inactive or inconclusive. Potency is read from the fitted curve at half-maximal effect.

SMILES | Mm-Cpn inhibitor | TDP-43 yeast inh | aSyn yeast inh | FUS yeast rescue | ClpP mod | Abeta rescue
COc1cccc(-c2cccc(-c3nc(C(=O)NCc4ccc5c(c4)OCO5)cc4c3[C@H](CCO)N(S(=O)C(C)(C)C)C4)c2)c1 (stereo not given in full) | / | -19% | -53% | 20µM* | 1% | i
Cc1cc(C)n(-c2ncccc2[N+](=O)[O-])n1 | -3% | 7% | 6% | i | -1% | i
CC(=O)Oc1ccc2c(=O)oc(-c3ccccc3)nc2c1 | -1% | -17%[1.82 µM] | -6% | i | / | i
Nc1ccc(N=Nc2ccccc2O)c(N)c1 | / | 22% | -8% | i | -2% | i
CCc1c(C)nc2nncn2c1Nc1ccc(C(C)C)cc1 | / | 13µM* | / | i | -2% | i
CCCCN(C)C(=O)CSc1c2c(nc3ccc(Cl)cc13)CCCC2 | / | 0% | / | i | 0% | i
C/C(=C\c1ccccc1)C(=O)Nc1nccs1 | -1% | 11µM* | -13% | i | / | i
Cc1cc(OCC(=O)NCC2(N3CCN(C)CC3)CCCCC2)cc(C)c1Cl | / | -3% | / | i | 0% | i
C=C(C)COc1ccc2c(CC)cc(=O)oc2c1C | 0% | -8% | 3% | / | 13µM* | i
Clc1cccc(CSc2ncn(-c3ccccc3)n2)c1 | 1% | 13µM* | 4% | i | -2% | i
O=C(CSc1nc2nc(-c3cccs3)cc(C(F)(F)F)c2c(=O)[nH]1)NCc1ccco1 | ? | 0% | 3% | i | 8.9µM* | i
COc1ccc2c(c1)CN1CN(Cc3ccccc3)S(=O)(=O)CC21 (stereo not given) | / | / | / | i | / | /
COc1ccc(CNC(=O)CSc2nc(-c3ccc(OC)cc3)cc(C(F)(F)F)n2)cc1 | / | 8% | / | i | -15% | i
O=C(CN1C(=O)C(=O)N(CCC2=CCCCC2)C1=O)c1c[nH]c2ccccc12 | -1% | 17% | -10% | i | 11µM* | i
CC1Cc2ccccc2N1c1ncnc(N)c1[N+](=O)[O-] (stereo not given) | -2% | 11µM* | 15% | i | 0% | i
OC(COc1ccccc1)Cn1c2ccccc2c2ccccc21 (stereo not given) | -4% | 18µM* | 22% | / | 1% | ?
CCNC(=O)N1c2ccc(OC)cc2C(C)=CC1(C)C | -7% | 13µM* | -10% | i | 32µM* | i
COc1ccc(CNc2nc(-c3ccco3)nn2S(=O)(=O)c2ccc(Cl)cc2)cc1OC | / | -2% | / | i | 0% | ?
Cc1ccc2nc(-c3cccc(Br)c3)cc(C(=O)NCC3CCCO3)c2c1 (stereo not given) | 0% | 12% | -8% | i | 14µM* | i
NS(=O)(=O)c1cccc(NC(=O)CSc2nc3ccc(Cl)cc3[nH]2)c1 | 3% | 23% | 0% | i | 14µM* | i
CCc1ccccc1OCC(=O)Nc1nc(-c2cccnc2)cs1 | 1% | 6.3µM* | ? | i | / | ?
C#CCOC(=O)c1cc(Cl)c(=O)n(Cc2ccc(Cl)cc2Cl)c1 | 1% | 20µM* | 8% | i | 4% | i
CCC(=O)NC(c1cccs1)c1cc(Br)c2cccnc2c1O (stereo not given) | -1% | / | / | / | / | /
CC(=O)c1ccc(N2C(=O)N(Cc3cc(C)ccc3C)c3ccccc3S2(=O)=O)cc1 | / | 24% | / | i | 3% | i
Cc1ccn2c(Nc3ccc4c(c3)OCCO4)c(-c3cccs3)nc2c1 | / | 6% | / | i | 4% | i
SMILES | Mm-Cpn inhibitor | TDP-43 yeast inh | aSyn yeast inh | FUS yeast rescue | ClpP mod | Abeta rescue
Cc1ccc(-c2nnc3ccc(SCC(=O)OCc4ccccc4)nn23)cc1 | / | / | 0% | / | 4% | /
COc1ccc(OC)c(CCNC(=O)c2ccc3c(c2)c(C)c(C)n3Cc2ccccc2)c1 | / | -3% | / | ? | ? | i
c1ccc(-c2cc3c(N4CCN(c5ccccc5)CC4)ncnc3s2)cc1 | -16% | 28µM* | 9% | i | / | i
COc1ccc(-c2nc(CS(=O)CC(=O)NCCCN3CCCC(C)C3)c(C)o2)cc1OC (stereo not given) | 1% | -9% | 3% | i | 4% | i
Cc1ccc(-n2nc(CO)c(C(=O)NCc3ccccn3)n2)cc1 | / | 9% | / | i | 16% | i
COc1ccc(OC)c(NC(=O)c2c(NC(=O)CNCc3ccco3)sc3c2CCC3)c1 | 0% | 4% | 2% | i | 16µM* | i
Cc1ccc(-n2nc(C)c3c(C(F)(F)F)cc(-c4cccnc4)nc32)cc1C | / | 12% | / | i | -4% | i
COc1ccc(C2C(C(=O)N3CCOCC3)=C(C)NC3=C2C(=O)CC(C)(C)C3)c(OC)c1 (stereo not given) | -2% | ? | -4% | i | 16µM* | i
CCN(C(=O)[C@@H]1CCCN1C(=O)c1cccs1)c1nc2cc(Cl)ccc2s1 | 0% | 13µM* | 3% | i | -3% | i
Cc1ccc(CNC(=O)c2cn(C)c(=O)c3c2c2ccccc2n3C)o1 | -1% | 23% | -2% | i | 14µM* | i
Cc1cc(C)c(OCC(=O)Nc2cccc(NC(=O)c3ccco3)c2)c(Br)c1 | -10% | -1% | -4% | ? | -24% | i
COc1cc(OC)c(C2C3=C(CCCC3=O)Nc3nc4ccccc4n32)cc1OC (stereo not given) | -3% | -8% | 2% | i | 25µM* | i
COc1ccc(-c2nc3ccc(C)cn3c2NCc2ccc3c(c2)OCO3)cc1 | -18% | 18% | 1% | i | ? | i
CCOc1ccccc1CNC(=O)c1cn(C)c(=O)c2c1c1ccccc1n2C | -3% | 3% | -2% | i | 11µM* | i
CCCCc1ccc(NC(=S)NCC2CCCO2)cc1 (stereo not given) | 2% | -3%[0.397 µM] | -12% | i | / | 13µM*
Cc1ccc(C)c(N2CCN(S(=O)(=O)c3cc(C(=O)Nc4ccccc4C(F)(F)F)ccc3F)CC2)c1 | / | ? | / | i | -5% | 4µM*
Cc1ccc2nc(Cl)c3cc(C(=O)NC4CCC(C)CC4)sc3c2c1 (stereo not given) | / | 25% | / | i | ? | i
Cc1cccc(NS(=O)(=O)c2ccc(C(=O)N3CCN(c4ccccc4O)CC3)cc2)c1C | -3% | 15% | 0% | 32µM* | -1% | i
CC(C)CC(C(=O)OCC(=O)Nc1cccc(Cl)c1)N1C(=O)C2CC=CCC2C1=O (stereo not given) | 3% | 35µM* | 24% | / | 1% | i
CCCN1CNc2c(c(=O)[nH]c(=S)n2CCc2ccccn2)C1 | / | / | -4% | / | -1% | /
COC(=O)[C@]12C[C@H](CC(=O)NCc3ccc(C)o3)C(=O)N(CCc3ccc(OC)c(OC)c3)C1=C[C@H](COCc1ccccc1)O[C@@H]2C | / | / | / | i | / | /
COc1ccc(CCNc2ncnc3c2cnn3-c2cc(Cl)ccc2C)cc1 | / | 20µM* | / | i | -5% | i
